Among the test systems are SR leukemia; OVCAR-8 ovarian; OVCAR-5 ovarian; OVCAR-4 ovarian; SK-OV-3 ovarian; IGROV1 ovarian; OVCAR-3 ovarian; HS 578T breast; NCI/ADR-RES ovarian; RPMI-8226 leukemia.
What all share (assay): NCI-60 one-dose screen, 48 h (100 = growth as untreated, 0 = no growth, -100 = all killed)
Common to all, as to settings: 10 µM unless noted

The panel holds about 83,000 compounds, 20% with a hit somewhere; the sample as a whole holds those more often.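 Testing used 96-well plates and a 48-hour single-concentration exposure. Example: -40 means 40% of the starting cells died.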 Unmarked numbers belong to inactive results. Activity calls are given as the source filed them. The calls were made as follows: active = growth percent below 10; inactive = the rest.

As to `O=S(=O)(NCCCNc1nccc(-n2ccc3cccnc32)n1)c1cccc(C(F)(F)F)c1`, the growth in the experiment on SR leukemia is 103%; in the experiment on OVCAR-8 ovarian, 105%; in the experiment with OVCAR-5 ovarian it was 101%; in the experiment with OVCAR-4 ovarian, 101%; with SK-OV-3 ovarian it was 112%; in the experiment on IGROV1 ovarian, 107%. In addition, the growth was 112% with OVCAR-3 ovarian, 100% in the experiment with HS 578T breast and 101% with NCI/ADR-RES ovarian.
For the molecule `O=S(=O)(NCCCNc1nccc(-n2ccc3cccnc32)n1)c1ccc(Br)cc1`, the growth is 112% in the experiment with SR leukemia; 103% with OVCAR-8 ovarian; 107% in the experiment on OVCAR-5 ovarian; 99.3% with OVCAR-4 ovarian; 113% in the experiment with SK-OV-3 ovarian; 108% with IGROV1 ovarian. Besides, the growth in the experiment with OVCAR-3 ovarian is 112%; in the experiment with HS 578T breast, 103%; with NCI/ADR-RES ovarian, 101%.
For `Cc1ccc(-c2cc3nc(-c4ccccc4)nc(C(Cl)Cl)n3n2)cc1`, the growth in the experiment on SR leukemia was 71.2%; in the experiment on OVCAR-8 ovarian it was -25.5% (active); in the experiment on OVCAR-5 ovarian, -27.2% (active); in the experiment on OVCAR-4 ovarian it was -46% (active); in the experiment with IGROV1 ovarian, 46%; with OVCAR-3 ovarian, -94.5% (active). Further, the growth is -42.1% (active) with HS 578T breast and -30.7% (active) in the experiment with NCI/ADR-RES ovarian.
For the molecule `Cc1ccc(S(=O)(=O)NCCNc2cc(-c3cn(C(C)(C)C)nc3-c3cccc(O)c3)ccn2)cc1`, the growth in the experiment on SR leukemia is 51.7%; with OVCAR-8 ovarian, 79%; in the experiment on OVCAR-5 ovarian it was 80%; with OVCAR-4 ovarian it was 67.3%; in the experiment on SK-OV-3 ovarian it was 91.4%; in the experiment on IGROV1 ovarian, 75.2%. In addition, the growth in the experiment with OVCAR-3 ovarian is 81.7%; in the experiment on HS 578T breast it was 76.6%; in the experiment with NCI/ADR-RES ovarian, 67%.
`COc1cc(Nc2ncccc2C(=O)NCc2cn(Cc3cccc(Oc4ccccc4)c3)nn2)cc(OC)c1`: the growth with SR leukemia was 25.3%; in the experiment on OVCAR-8 ovarian it was 53.9%; with OVCAR-5 ovarian, 83.2%; in the experiment on OVCAR-4 ovarian, 70.6%; in the experiment with SK-OV-3 ovarian it was 41.9%; with IGROV1 ovarian it was 58.5%. Also, the growth in the experiment with OVCAR-3 ovarian is -2.42% (active); in the experiment with HS 578T breast, 49.1%; with NCI/ADR-RES ovarian, 9.54% (active).
With `CC(C)CSc1nc(NN)c(C#N)c(-c2ccccc2)n1`, the growth in the experiment on SR leukemia is 109%; with OVCAR-8 ovarian, 105%; with OVCAR-5 ovarian, 104%; in the experiment on OVCAR-4 ovarian, 86.9%; in the experiment on SK-OV-3 ovarian, 100%; in the experiment on IGROV1 ovarian it was 103%. Also, the growth with OVCAR-3 ovarian was 91%; with HS 578T breast, 95.7%; with NCI/ADR-RES ovarian it was 92.3%.
With `CC(=O)Nc1scc[n+]1Cc1ccccc1`, the growth was 76.6% in the experiment on SR leukemia; 99.3% with OVCAR-8 ovarian; 110% with OVCAR-5 ovarian; 99.5% in the experiment on SK-OV-3 ovarian; 109% with IGROV1 ovarian; 114% in the experiment with OVCAR-3 ovarian. Besides, the results for the growth in the experiment with HS 578T breast and in the experiment on NCI/ADR-RES ovarian were 106% and 102%, respectively.
Consider `Nc1cccc(Cl)c1N`, for which the growth is 92.5% with SR leukemia; 105% in the experiment with OVCAR-8 ovarian; 108% in the experiment on OVCAR-5 ovarian; 94.4% in the experiment with OVCAR-4 ovarian; 94.3% in the experiment with SK-OV-3 ovarian; 88% with IGROV1 ovarian. Moreover, the growth is 109% in the experiment with OVCAR-3 ovarian, 98.9% in the experiment on HS 578T breast and 102% in the experiment with NCI/ADR-RES ovarian.
For the molecule `CN1CCN(Cc2ccc(NC(=O)c3cncc(C#Cc4cnc(N)c5ccncc45)c3)cc2C(F)(F)F)CC1`, the growth in the experiment with SR leukemia was 20.6%; with OVCAR-8 ovarian it was 29.6%; in the experiment with OVCAR-5 ovarian, 9.45% (active); in the experiment on OVCAR-4 ovarian it was 25.5%; in the experiment on SK-OV-3 ovarian, -12.1% (active); in the experiment with IGROV1 ovarian, 4.51% (active). Besides, the growth in the experiment with OVCAR-3 ovarian is 35.2%; in the experiment with HS 578T breast, -0.418% (active); in the experiment on NCI/ADR-RES ovarian, 71.8%.
On to `CCC(=O)OC1=CN2C(=NC(c3ccc(N)cc3)=CC2c2cc(OC)c(OC)c(OC)c2)S1` (stereo unspecified), for which the growth is 17.9% in the experiment on RPMI-8226 leukemia; 36.6% in the experiment with OVCAR-8 ovarian; 77.7% in the experiment on OVCAR-5 ovarian; 57.3% with OVCAR-4 ovarian; 68.1% in the experiment with SK-OV-3 ovarian; 65.4% with IGROV1 ovarian. Moreover, the growth was 24.1% with OVCAR-3 ovarian, 49% in the experiment on HS 578T breast and 66.9% with NCI/ADR-RES ovarian.
Consider `O=C(Nc1ccc2c(c1)OCO2)C(=O)c1c[nH]c2cc(F)ccc12`, for which the growth was 64% in the experiment with RPMI-8226 leukemia; 59% in the experiment on OVCAR-8 ovarian; 77.6% in the experiment with OVCAR-5 ovarian; 50.7% with OVCAR-4 ovarian; 59.7% in the experiment with SK-OV-3 ovarian; 59.6% in the experiment on IGROV1 ovarian. Also, the growth was 50.5% in the experiment with OVCAR-3 ovarian, 50.1% with HS 578T breast and 47.6% with NCI/ADR-RES ovarian.
In the case of `C=COC(=O)CCCCCCCCC`, the growth is 100% in the experiment with RPMI-8226 leukemia; 101% with OVCAR-8 ovarian; 111% with OVCAR-5 ovarian; 109% in the experiment on OVCAR-4 ovarian; 111% in the experiment on SK-OV-3 ovarian; 97.1% in the experiment on IGROV1 ovarian. Besides, the growth with OVCAR-3 ovarian was 120%; with HS 578T breast, 102%; in the experiment on NCI/ADR-RES ovarian, 103%.
For the molecule `Fc1ccc(Nc2nc(NCCNc3ccnc4cc(Cl)ccc34)nc(N3CCOCC3)n2)cc1`, the growth was 33.6% with RPMI-8226 leukemia; 74.7% with OVCAR-8 ovarian; 105% with OVCAR-5 ovarian; 61.1% in the experiment on OVCAR-4 ovarian; 91.6% in the experiment with SK-OV-3 ovarian; 75.5% with IGROV1 ovarian. The results for the growth with OVCAR-3 ovarian, in the experiment on HS 578T breast and in the experiment with NCI/ADR-RES ovarian were 85.1%, 70.2% and 77.8%, respectively.
In the case of `Nc1cccc(-c2nc3sccn3c2-c2ccnc(NCCCNS(=O)(=O)c3cccc4ccccc34)n2)c1`, the growth with SR leukemia is 38.7%; in the experiment with OVCAR-8 ovarian, 23.5%; in the experiment on OVCAR-5 ovarian, 92.1%; in the experiment with SK-OV-3 ovarian, 63.1%; in the experiment on IGROV1 ovarian it was 36.7%; with OVCAR-3 ovarian it was 37.6%. In addition, the growth with HS 578T breast is 44.7%; in the experiment on NCI/ADR-RES ovarian, 38.3%.
On to `CC12CCCC(CC(=O)c3[nH]c4ccccc4c31)C2` (stereo unspecified), for which the growth with SR leukemia is 15.5%; with OVCAR-8 ovarian, 31.1%; in the experiment on OVCAR-5 ovarian, 34.6%; with SK-OV-3 ovarian, 53.4%; in the experiment on IGROV1 ovarian, 24.6%; in the experiment on OVCAR-3 ovarian, -26.1% (active). Besides, the growth in the experiment with HS 578T breast was 12.8%; in the experiment with NCI/ADR-RES ovarian, 5.24% (active).

(Values after PubChem BioAssay (NCI).)
